Reference: the supplement of paper PMC11732987, “Enantioselective OTUD7B fragment discovery through chemoproteomics screening and high-throughput optimisation” (Communications Chemistry, 2025)

Columns and labels:
Assay in all cases: log2 ratio of Biotin-Ahx-Ub-VS probe labelling (fragment/DMSO); higher = less target engagement (more negative = stronger competition), active = hit call of the paper (q ≤ 0.05, log2 ratio ≤ -1)
Conditions in all cases: compound concentration: 200 uM; treatment time: 3 h
[1] = biological target: T1, USP42 (UniProt Q9H9J4)
T1 sequence (whole entry): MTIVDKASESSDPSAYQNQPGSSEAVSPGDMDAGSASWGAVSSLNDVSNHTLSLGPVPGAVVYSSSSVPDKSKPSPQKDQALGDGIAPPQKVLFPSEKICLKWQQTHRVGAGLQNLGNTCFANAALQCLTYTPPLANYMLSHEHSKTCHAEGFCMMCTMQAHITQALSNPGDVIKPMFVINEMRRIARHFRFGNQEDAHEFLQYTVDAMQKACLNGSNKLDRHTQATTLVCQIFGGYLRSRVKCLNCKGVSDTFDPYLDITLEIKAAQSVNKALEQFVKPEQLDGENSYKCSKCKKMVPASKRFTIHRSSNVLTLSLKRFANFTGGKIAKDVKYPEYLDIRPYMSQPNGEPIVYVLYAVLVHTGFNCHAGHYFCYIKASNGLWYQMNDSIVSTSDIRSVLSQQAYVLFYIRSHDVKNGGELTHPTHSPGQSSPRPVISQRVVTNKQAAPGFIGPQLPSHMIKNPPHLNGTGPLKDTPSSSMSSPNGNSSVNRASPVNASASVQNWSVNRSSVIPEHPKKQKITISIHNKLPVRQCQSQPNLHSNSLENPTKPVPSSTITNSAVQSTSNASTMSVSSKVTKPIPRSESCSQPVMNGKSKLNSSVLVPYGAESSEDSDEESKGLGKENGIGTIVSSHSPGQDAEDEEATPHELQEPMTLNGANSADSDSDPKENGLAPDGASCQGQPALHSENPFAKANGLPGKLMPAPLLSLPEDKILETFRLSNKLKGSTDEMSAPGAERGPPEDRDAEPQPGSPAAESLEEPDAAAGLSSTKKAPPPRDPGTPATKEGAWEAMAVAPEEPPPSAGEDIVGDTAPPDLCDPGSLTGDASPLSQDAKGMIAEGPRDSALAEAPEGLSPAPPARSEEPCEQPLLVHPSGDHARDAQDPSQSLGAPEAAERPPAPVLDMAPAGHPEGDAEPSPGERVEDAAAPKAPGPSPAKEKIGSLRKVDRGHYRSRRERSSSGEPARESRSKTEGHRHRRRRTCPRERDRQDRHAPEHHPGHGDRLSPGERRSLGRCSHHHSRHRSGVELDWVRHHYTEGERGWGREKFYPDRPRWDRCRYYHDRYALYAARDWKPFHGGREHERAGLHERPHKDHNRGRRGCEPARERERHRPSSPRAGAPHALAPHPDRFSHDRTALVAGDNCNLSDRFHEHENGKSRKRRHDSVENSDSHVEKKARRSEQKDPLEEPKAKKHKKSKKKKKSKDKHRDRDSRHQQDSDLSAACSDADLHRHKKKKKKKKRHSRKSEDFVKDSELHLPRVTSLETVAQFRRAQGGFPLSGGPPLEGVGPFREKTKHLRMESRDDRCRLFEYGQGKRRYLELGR
Summary of the method: (§1)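 In triplicate, 495 µg of HEK293T lysate per sample was incubated with fragment at 200 µM or vehicle for 3 h. Biotin-Ahx-Ub-VS was then added to 0.5 µM final for 1 h, and labelled DUBs were captured with NeutrAvidin, digested with LysC and trypsin, and measured by diaPASEF LC-MS/MS. Data are average log2 fragment/vehicle ratios by unpaired t-test from global-median-normalised Spectronaut label-free quantities, restricted to proteins with ≥2 unique peptides.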

[2] = biological target: USP46 (UniProt P62068)
Summary of the method: as §1

[3] = biological target: T2, USP47 (UniProt Q96K76)
T2 sequence (whole entry): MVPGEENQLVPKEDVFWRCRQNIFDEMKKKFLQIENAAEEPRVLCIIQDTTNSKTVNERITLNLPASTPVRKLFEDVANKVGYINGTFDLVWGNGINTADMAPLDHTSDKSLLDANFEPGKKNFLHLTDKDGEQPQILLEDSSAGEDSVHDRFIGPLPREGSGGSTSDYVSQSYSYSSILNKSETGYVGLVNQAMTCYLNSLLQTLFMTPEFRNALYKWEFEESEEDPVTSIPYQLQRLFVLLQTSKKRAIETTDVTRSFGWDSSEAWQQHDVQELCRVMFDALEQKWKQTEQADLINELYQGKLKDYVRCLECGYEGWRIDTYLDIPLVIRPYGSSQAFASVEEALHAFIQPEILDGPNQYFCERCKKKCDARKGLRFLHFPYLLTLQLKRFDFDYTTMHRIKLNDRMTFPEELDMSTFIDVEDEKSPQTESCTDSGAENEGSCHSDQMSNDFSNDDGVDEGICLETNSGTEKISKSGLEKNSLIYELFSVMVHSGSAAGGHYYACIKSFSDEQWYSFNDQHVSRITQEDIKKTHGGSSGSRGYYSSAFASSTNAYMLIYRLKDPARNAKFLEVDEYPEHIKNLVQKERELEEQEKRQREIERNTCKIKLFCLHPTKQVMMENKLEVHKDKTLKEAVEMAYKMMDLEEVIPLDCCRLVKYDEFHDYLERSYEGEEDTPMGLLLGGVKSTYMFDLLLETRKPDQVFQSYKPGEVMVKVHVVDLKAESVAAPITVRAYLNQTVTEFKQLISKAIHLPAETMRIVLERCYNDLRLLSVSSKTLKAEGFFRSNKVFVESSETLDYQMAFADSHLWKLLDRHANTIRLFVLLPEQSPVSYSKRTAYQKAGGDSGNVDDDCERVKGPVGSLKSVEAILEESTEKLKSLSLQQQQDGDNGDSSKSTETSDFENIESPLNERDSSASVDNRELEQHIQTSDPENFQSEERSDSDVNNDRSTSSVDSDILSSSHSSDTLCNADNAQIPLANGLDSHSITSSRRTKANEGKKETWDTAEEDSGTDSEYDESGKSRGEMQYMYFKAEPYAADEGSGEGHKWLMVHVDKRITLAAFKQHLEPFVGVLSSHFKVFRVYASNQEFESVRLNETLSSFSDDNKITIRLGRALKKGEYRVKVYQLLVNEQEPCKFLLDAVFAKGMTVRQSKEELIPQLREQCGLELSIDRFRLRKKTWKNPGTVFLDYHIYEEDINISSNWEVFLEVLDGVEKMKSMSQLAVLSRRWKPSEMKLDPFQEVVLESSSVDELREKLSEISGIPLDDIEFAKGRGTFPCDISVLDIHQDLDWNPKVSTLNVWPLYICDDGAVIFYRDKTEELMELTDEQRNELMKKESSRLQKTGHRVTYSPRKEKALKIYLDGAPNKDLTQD
Summary of the method: as §1

[4] = biological target: T3, USP48 (UniProt Q86UV5)
T3 sequence (whole entry): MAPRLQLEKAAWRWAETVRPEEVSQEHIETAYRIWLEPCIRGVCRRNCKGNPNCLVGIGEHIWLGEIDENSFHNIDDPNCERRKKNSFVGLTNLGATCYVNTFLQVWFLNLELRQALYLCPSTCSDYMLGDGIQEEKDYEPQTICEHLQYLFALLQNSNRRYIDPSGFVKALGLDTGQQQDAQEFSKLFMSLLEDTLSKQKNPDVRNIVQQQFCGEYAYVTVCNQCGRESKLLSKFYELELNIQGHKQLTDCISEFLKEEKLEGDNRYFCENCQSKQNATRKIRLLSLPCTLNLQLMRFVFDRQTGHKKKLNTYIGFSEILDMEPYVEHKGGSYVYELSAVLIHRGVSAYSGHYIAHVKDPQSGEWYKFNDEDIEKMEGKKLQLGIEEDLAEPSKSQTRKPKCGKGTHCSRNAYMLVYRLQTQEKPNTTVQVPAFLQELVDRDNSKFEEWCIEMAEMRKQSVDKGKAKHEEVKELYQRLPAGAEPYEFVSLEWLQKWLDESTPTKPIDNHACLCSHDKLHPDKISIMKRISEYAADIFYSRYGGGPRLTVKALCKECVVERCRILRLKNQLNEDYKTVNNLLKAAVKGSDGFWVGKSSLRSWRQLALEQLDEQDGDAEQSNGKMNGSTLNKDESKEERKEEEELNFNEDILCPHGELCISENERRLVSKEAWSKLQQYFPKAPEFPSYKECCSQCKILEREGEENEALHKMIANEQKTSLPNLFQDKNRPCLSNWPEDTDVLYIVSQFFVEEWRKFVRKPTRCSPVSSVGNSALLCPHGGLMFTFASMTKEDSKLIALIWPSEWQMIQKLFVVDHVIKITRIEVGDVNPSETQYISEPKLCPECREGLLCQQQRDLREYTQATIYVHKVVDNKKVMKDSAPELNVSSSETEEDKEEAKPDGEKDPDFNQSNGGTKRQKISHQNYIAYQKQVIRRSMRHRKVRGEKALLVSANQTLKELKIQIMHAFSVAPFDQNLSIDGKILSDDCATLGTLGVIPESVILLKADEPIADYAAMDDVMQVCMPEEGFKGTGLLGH
Summary of the method: as §1

[5] = biological target: T4, USP5 (UniProt P45974)
T4 sequence (whole entry): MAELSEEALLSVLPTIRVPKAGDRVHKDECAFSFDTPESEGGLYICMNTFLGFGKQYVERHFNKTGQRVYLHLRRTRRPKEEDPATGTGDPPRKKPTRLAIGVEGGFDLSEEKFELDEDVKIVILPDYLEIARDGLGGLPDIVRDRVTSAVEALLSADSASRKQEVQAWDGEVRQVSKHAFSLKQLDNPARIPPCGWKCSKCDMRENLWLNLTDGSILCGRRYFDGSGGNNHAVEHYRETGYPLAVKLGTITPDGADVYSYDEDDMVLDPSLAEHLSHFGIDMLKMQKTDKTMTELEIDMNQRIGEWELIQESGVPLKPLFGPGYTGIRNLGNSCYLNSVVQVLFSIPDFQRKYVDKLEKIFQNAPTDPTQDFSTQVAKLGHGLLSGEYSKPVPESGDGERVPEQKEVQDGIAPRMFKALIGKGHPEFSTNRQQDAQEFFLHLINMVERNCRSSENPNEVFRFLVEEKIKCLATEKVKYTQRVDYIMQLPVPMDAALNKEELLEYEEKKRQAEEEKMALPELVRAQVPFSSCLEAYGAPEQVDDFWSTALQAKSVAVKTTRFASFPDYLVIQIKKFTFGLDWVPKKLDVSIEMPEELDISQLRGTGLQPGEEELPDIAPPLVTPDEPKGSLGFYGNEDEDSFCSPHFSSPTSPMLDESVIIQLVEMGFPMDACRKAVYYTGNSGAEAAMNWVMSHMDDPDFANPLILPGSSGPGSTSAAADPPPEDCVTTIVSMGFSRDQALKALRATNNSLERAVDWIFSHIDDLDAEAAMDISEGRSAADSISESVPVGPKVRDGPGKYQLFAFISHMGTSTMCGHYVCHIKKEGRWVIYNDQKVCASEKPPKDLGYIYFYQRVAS
Summary of the method: as §1

[6] = biological target: USP54 (UniProt Q70EL1)
Summary of the method: as §1

[7] = biological target: USP7 (UniProt Q93009)
Summary of the method: as §1

[8] = biological target: T5, USP8 (UniProt P40818)
T5 sequence (whole entry): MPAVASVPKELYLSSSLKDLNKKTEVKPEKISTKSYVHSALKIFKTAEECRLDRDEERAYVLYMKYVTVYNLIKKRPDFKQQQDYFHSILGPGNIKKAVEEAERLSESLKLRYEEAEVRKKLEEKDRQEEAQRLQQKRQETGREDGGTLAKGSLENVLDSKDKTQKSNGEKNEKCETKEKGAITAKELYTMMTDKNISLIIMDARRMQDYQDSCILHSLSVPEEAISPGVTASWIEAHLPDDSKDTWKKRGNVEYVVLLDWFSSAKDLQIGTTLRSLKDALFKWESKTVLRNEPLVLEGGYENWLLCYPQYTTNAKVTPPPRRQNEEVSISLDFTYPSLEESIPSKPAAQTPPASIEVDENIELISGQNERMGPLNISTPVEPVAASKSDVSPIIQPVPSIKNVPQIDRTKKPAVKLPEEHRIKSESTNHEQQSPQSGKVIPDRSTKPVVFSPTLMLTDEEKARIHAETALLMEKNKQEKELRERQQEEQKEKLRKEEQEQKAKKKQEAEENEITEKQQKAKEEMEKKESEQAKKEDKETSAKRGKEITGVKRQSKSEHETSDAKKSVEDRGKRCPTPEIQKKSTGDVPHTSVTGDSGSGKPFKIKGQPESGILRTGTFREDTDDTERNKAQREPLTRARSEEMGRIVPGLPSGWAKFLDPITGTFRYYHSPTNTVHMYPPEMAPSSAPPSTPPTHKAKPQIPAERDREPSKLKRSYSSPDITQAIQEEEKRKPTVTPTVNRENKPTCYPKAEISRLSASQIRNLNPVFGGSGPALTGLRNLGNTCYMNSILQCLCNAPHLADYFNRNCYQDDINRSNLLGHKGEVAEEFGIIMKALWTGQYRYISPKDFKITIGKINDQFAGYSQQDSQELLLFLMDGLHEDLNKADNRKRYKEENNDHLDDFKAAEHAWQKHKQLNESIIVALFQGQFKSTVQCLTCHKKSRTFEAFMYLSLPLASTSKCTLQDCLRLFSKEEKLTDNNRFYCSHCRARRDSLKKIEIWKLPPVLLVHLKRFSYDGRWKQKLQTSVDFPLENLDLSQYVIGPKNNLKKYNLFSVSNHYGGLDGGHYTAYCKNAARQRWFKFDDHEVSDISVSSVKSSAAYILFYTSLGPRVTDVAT
Summary of the method: as §1

[9] = biological target: USP9X (UniProt Q93008)
Summary of the method: as §1

[10] = biological target: UniProt O00487
Summary of the method: as §1

Measured: log2 ratio of Biotin-Ahx-Ub-VS probe labelling

Sequence of USP54 (Q70EL1 whole entry): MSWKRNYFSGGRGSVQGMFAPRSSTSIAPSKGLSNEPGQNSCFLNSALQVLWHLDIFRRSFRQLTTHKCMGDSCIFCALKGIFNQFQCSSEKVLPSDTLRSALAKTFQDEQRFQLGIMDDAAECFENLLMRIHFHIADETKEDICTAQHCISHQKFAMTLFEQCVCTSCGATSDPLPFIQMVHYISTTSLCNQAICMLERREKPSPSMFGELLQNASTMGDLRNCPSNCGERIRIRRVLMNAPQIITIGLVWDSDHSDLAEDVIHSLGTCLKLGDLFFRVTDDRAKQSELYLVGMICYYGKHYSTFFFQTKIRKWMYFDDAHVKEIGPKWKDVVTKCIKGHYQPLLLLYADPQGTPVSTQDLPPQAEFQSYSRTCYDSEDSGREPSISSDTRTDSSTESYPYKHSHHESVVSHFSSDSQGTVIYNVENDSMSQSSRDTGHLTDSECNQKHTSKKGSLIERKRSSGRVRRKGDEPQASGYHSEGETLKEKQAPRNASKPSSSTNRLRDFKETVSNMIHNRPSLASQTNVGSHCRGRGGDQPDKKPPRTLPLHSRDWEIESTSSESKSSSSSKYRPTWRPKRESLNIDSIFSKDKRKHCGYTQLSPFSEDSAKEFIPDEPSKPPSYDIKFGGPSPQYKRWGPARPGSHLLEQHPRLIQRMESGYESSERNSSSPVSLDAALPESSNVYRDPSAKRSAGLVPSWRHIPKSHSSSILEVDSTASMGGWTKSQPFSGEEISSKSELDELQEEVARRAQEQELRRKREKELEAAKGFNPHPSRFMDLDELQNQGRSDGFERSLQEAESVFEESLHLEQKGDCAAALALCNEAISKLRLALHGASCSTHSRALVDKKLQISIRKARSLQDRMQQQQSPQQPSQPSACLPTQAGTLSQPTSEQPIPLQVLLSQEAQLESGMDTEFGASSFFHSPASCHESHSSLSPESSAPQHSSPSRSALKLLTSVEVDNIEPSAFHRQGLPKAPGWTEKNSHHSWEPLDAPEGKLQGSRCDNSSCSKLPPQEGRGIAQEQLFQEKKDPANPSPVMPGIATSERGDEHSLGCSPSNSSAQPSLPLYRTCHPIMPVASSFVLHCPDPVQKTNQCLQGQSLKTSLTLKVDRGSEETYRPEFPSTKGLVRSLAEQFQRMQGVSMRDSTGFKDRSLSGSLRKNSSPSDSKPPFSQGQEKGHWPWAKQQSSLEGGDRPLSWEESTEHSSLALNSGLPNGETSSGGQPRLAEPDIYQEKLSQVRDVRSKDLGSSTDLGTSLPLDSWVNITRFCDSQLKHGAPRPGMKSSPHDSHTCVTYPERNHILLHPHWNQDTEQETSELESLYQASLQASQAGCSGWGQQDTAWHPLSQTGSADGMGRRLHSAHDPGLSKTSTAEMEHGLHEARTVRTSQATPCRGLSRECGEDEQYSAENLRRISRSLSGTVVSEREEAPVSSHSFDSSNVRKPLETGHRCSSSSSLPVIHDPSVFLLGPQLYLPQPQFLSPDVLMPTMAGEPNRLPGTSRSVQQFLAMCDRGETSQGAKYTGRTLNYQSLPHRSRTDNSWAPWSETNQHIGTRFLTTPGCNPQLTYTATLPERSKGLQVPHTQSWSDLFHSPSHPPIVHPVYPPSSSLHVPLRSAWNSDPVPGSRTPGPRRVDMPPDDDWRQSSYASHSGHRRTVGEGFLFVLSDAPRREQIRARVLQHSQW
Sequence of USP9X (Q93008 whole entry): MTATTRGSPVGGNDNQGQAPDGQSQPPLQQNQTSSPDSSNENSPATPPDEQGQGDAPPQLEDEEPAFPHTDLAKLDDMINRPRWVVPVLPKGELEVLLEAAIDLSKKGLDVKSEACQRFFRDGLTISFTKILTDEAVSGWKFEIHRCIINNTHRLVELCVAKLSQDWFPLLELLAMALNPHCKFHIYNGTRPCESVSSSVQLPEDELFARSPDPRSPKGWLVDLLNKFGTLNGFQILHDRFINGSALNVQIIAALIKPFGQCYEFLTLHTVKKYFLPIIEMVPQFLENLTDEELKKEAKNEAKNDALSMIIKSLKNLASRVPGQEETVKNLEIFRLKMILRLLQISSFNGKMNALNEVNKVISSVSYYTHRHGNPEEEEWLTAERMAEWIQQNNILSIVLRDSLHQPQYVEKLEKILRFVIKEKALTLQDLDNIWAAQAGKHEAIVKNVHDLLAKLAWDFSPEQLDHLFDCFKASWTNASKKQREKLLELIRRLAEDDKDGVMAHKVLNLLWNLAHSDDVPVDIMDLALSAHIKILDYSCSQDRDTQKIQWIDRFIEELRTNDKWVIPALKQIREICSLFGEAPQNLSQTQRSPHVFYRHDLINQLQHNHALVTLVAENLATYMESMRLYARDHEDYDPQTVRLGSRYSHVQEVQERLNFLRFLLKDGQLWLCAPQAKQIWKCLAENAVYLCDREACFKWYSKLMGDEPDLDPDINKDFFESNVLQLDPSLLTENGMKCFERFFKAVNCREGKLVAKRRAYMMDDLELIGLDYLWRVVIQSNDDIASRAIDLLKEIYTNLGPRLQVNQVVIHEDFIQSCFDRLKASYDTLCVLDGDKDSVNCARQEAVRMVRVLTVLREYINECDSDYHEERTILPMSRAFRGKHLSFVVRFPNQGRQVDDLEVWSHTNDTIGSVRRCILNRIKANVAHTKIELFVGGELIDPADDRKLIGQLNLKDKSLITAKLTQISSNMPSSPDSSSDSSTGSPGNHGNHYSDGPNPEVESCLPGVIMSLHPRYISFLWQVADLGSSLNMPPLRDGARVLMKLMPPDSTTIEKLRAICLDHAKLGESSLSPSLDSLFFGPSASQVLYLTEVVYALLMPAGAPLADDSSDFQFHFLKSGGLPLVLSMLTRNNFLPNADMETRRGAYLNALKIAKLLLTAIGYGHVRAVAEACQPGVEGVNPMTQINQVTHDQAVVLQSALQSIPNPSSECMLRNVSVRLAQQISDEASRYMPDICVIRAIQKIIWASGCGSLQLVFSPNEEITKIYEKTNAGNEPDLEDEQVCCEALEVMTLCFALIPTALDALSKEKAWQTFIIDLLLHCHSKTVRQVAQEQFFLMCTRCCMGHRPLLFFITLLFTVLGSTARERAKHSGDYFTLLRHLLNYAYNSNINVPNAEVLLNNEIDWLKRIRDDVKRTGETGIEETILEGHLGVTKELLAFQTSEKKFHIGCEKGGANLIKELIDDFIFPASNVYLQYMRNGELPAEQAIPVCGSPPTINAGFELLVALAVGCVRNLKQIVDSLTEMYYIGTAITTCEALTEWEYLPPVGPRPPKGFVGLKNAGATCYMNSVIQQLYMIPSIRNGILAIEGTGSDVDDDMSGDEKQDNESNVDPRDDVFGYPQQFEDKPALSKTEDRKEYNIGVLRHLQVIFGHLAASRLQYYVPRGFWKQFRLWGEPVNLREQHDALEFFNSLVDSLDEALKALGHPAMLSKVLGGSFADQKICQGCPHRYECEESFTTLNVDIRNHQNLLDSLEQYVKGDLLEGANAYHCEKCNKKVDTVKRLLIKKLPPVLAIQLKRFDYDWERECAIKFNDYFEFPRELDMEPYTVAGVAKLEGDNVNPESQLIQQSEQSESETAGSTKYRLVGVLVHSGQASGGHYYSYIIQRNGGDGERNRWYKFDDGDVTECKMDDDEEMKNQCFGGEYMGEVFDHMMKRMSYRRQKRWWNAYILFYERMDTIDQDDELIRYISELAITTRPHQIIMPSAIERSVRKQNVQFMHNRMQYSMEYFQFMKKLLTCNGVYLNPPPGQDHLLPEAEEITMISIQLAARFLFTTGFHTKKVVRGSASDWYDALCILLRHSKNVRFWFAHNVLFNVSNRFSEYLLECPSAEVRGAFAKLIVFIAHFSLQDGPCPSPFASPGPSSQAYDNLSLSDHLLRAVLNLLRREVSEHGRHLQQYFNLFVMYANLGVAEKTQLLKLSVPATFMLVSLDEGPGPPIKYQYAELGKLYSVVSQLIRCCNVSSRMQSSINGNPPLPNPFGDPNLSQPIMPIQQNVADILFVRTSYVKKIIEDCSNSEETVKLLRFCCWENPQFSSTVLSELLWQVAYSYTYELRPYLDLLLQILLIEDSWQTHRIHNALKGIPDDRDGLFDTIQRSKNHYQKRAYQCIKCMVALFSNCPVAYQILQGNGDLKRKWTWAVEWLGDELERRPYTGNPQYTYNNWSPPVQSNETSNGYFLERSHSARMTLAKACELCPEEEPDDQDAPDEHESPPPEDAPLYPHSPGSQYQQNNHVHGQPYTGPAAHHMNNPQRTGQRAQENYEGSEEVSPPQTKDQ
Sequence of USP46 (P62068 whole entry): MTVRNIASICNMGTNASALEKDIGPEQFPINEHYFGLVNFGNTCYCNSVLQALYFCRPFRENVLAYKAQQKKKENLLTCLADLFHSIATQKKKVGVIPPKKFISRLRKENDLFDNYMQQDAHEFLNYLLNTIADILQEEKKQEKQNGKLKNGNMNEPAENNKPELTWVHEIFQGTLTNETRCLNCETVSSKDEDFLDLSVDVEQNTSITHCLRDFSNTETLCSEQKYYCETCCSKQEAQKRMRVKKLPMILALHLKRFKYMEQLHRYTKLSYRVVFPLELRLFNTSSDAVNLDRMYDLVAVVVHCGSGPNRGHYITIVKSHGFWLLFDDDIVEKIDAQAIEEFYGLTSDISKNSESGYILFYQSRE
Sequence of UniProt O00487 (O00487 whole entry): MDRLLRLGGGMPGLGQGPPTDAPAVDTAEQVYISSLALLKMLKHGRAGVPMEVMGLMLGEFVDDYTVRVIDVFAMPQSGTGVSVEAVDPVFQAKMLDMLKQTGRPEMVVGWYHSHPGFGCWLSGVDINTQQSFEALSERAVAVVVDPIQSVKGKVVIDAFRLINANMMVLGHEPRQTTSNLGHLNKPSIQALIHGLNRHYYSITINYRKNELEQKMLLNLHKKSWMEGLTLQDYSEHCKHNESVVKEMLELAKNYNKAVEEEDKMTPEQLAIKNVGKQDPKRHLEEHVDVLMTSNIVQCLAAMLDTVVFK

O=C(CCl)Nc1ccc2c(c1)OC(F)(F)O2
inactive: [1] -0.384 | [2] -0.0942 | [4] -0.476 | [5] 0.218 | [6] 0.684 | [7] -0.296 | [8] -0.29 | [9] -0.301 | [10] 0.0325
active: [3] -1.16
